According to PubChem BioAssay (NCI):
Compounds without any hit were thinned out: in the full panel of roughly 83,000, 20% have a hit.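 Results are percent growth after 48 hours of single-concentration exposure. 100 means growth as in untreated cells, lower positive values show inhibition; negative values down to -100 show cell death.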 Unmarked numbers belong to inactive results. Active and inactive are the calls of the source. The calls were made as follows: active = growth percent below 10; inactive = the rest.

Legend:
Assay in all cases: NCI-60 one-dose screen, 48 h (100 = growth as untreated, 0 = no growth, -100 = all killed)
Conditions in all cases: 10 µM unless noted
SK-MEL-2 melanoma = tested on: SK-MEL-2 melanoma
EKVX NSCLC = tested on: EKVX NSCLC
SN12C renal = tested on: SN12C renal
UO-31 renal = tested on: UO-31 renal
TK-10 renal = tested on: TK-10 renal
ACHN renal = tested on: ACHN renal
CAKI-1 renal = tested on: CAKI-1 renal
A498 renal = tested on: A498 renal
CCRF-CEM leukemia = tested on: CCRF-CEM leukemia
MOLT-4 leukemia = tested on: MOLT-4 leukemia
SR leukemia = tested on: SR leukemia
RPMI-8226 leukemia = tested on: RPMI-8226 leukemia
OVCAR-8 ovarian = tested on: OVCAR-8 ovarian
OVCAR-5 ovarian = tested on: OVCAR-5 ovarian
OVCAR-4 ovarian = tested on: OVCAR-4 ovarian
IGROV1 ovarian = tested on: IGROV1 ovarian
OVCAR-3 ovarian = tested on: OVCAR-3 ovarian
HS 578T breast = tested on: HS 578T breast
NCI/ADR-RES ovarian = tested on: NCI/ADR-RES ovarian
SK-OV-3 ovarian = tested on: SK-OV-3 ovarian

Compound	growth (SK-MEL-2 melanoma)	growth (EKVX NSCLC) [%]	growth (SN12C renal)	growth (UO-31 renal)	growth (TK-10 renal)	growth (ACHN renal)	growth (CAKI-1 renal)	growth (A498 renal)	growth (CCRF-CEM leukemia)	growth (MOLT-4 leukemia)	growth (SR leukemia)	growth (RPMI-8226 leukemia)	growth (OVCAR-8 ovarian) [%]	growth (OVCAR-5 ovarian) [%]	growth (OVCAR-4 ovarian)	growth (IGROV1 ovarian)	growth (OVCAR-3 ovarian)	growth (HS 578T breast) [%]	growth (NCI/ADR-RES ovarian)	growth (SK-OV-3 ovarian) [%]
COC(=O)c1cccc(NC2=C(Cl)C(=O)c3nc(C)ccc3C2=O)c1	101%	54.3	93.1%	48.5%	128%	0.427% (active)	103%	71%	5.63% (active)	19.7%	18.7%	3.31% (active)	77.4	99.8	-97.6% (active)	-58.1% (active)	4.2% (active)	102	89.7%	–
C#CCN(C)CCCOc1ccc(NC(=O)CCCCCCCCC(=O)NO)cc1Cl	96.7%	68.8	95.9%	51.7%	63.1%	80.4%	78.6%	81.1%	30.5%	43.2%	32.7%	40.2%	53.4	68.8	74.3%	71.5%	73.7%	70.3	82.7%	–
O=C(CCCCCCN1CC(=O)N2[C@@H](c3ccccc3Br)c3[nH]c4ccccc4c3C[C@H]2C1=O)NO	39.3%	62.5	66.3%	58.4%	28.7%	70.2%	42.2%	74.7%	17.7%	6.43% (active)	14%	12%	34.1	50.9	88.1%	48.3%	–	59.6	83.7%	75.5
COc1ccc(-c2cc(-c3ccc(N(C)C)cc3)n3c(n2)nc2ccccc23)cc1	-3.8% (active)	56.5	64.7%	35.2%	40.9%	63.7%	61.2%	51.8%	24%	13.8%	50.8%	23.1%	39.8	95.5	56.7%	77.6%	–	82.4	59.5%	55.5
Fc1cccc(Cl)c1/C=N/Nc1nc(N/N=C/c2c(F)cccc2Cl)nc(N2CCCCC2)n1	-25.8% (active)	13.8	23.2%	9.02% (active)	27.2%	4.21% (active)	14.1%	52.8%	22.3%	13.7%	16.1%	3.27% (active)	25.8	27.8	21%	17.7%	–	33.3	15.2%	39.1
C#Cc1nc(/C=C/CCCCCCC(=O)NO)cs1	96.1%	89.5	90.3%	-93.1% (active)	31.6%	-39.1% (active)	-11.4% (active)	73.9%	-39.3% (active)	-14% (active)	-39.9% (active)	-12.7% (active)	31.8	59.3	47.2%	-80.3% (active)	–	80	24.9%	88.8
O=C1/C(=C/c2cc(F)cc(F)c2)Cc2cc3c(cc21)OCO3	44.3%	73.5	45.7%	41.3%	99.4%	43.9%	29.1%	20.2%	56.1%	43.3%	18.4%	52.3%	42.5	65.3	61.9%	36.9%	–	46.9	19.4%	35.6
COc1ccc(NC2=C(Br)C(=O)C(C)=C(C)C2=O)cc1OC	106%	80.8	100%	83.5%	165%	99.7%	99.1%	95%	-27.9% (active)	-41.6% (active)	71.2%	70.8%	96	121	14.1%	86%	107%	97.6	97.3%	–
COc1cccc2c1C=CC1(O2)Oc2cccc(OC)c2C=C1C (centres undefined)	57.7%	47.7	49%	47%	103%	40.4%	29.2%	5.37% (active)	10.1%	11.7%	12.8%	18.9%	23.5	29.6	85.3%	27.9%	–	20.8	4.87% (active)	65.5
CCOC(=O)Nc1ccc2c(ccn2C(=O)c2cccc(F)c2)c1	32%	44.1	48.7%	49.9%	59.9%	53.4%	45.1%	-6.19% (active)	16.7%	30.2%	16.8%	24.6%	43.9	60.5	68.8%	45.4%	–	39.1	19.8%	55.3
CCCCc1nc2c(N)nc3ccccc3c2n1Cc1ccc(OC)cc1	71.6%	58.5	71.5%	40.2%	68.3%	76.9%	52.2%	35.7%	60.2%	36.8%	46.2%	34.1%	67.4	82.4	58.1%	56.8%	–	79.8	59.2%	74.8
CCCCCCOC(=O)c1cc(-c2ccc(F)cc2)nc2ccccc12	101%	96.8	95%	86.6%	118%	100%	90.3%	76.4%	95.8%	97.2%	107%	110%	98.1	102	101%	88.3%	104%	94.1	96.1%	–
NS(=O)(=O)c1ccc(Nc2nc(Nc3ccccc3)nc(N3N=C(c4ccc(Cl)cc4)CC3c3ccc(Cl)cc3)n2)cc1 (centres undefined)	65.6%	56.9	40.2%	48.9%	89.3%	32.6%	42.7%	55.8%	14.2%	17.3%	5.52% (active)	37.1%	68.4	43.2	49.5%	34.3%	–	78.8	62.4%	64.9
Fc1cc(F)cc(NNC(=S)c2ccccc2)c1	76%	39.7	9.96% (active)	26.4%	92.3%	55.4%	56.2%	14.4%	24.2%	25.1%	23.2%	15.6%	41	91.8	49.1%	57.2%	–	61.3	55.2%	28.1
Cn1cc(-c2nn3cc(-c4ccncc4)nc3s2)c2cc(Br)ccc21	75.2%	45.7	67.7%	39.3%	113%	68.9%	56.5%	81.4%	29.7%	12.9%	8.33% (active)	15.2%	28.8	73.8	75.7%	33.4%	–	54.3	42.8%	87.6
O=C(/C=C/c1csc(Br)n1)NO	37.6%	37.5	68.7%	15.5%	-9.31% (active)	8.2% (active)	15.9%	-5.59% (active)	21.2%	9.51% (active)	13.8%	9.04% (active)	22.3	10.7	65.1%	16.7%	–	44.3	1.04% (active)	38.2
